Laboratory results from the OligoGym collection.

Molecular target: TDRD10
Assay: pooled miR-30 sensor sort-seq; sequence = guide strand
Settings: shRNA
Further: reference of the scale not given here.

Row | Sequence | sensor-assay potency score (higher = more potent)
1 | TTTGCTTGTATTCACGAACAGT | -0.914
2 | AAGTCGTCGCTGTCTAGGCTGC | -0.771
3 | TTCTCCATTATCCAGAATCTGT | -1.03
4 | TTTAGGATGTGCAACGCCGAGT | -0.733
5 | TTTTGTGGACATCAAGAGGGTT | -0.194
6 | ATGAACATGACCACAGCCCAGG | -1.56
7 | TTTGTGGACATCAAGAGGGTTG | -0.333
8 | TCCAACACTCCATTCTTCCCAA | -0.74
9 | TTCACGAACAGTTTTCGCTTGT | 0.41
10 | AAGATTGCCAACATACACCTCT | 0.896
11 | TTCCTCCTTAGAAATATCCAGT | -0.848
12 | TAGAAGGTACAGAATTTCCTCC | 0.0428

Molecular target: TDRD7
Assay: as above
Settings: shRNA

Row | Sequence | sensor-assay potency score (higher = more potent)
13 | TAGATTGTGGAAGATCTGCTAA | -0.00415
14 | TAGAAGGTCACTGAGCTTGTTC | -0.0033
15 | TAGTGTAGGGAAACCTAGCTGT | -0.0859
16 | TAAATTATCACTCATTTCCTTA | -0.487
17 | TTTCTTGTAGAAACCGAGGTGG | 0.248
18 | ATAGTCAACATAGCATACCTTT | -1.08
19 | TTAACCACAGCACTGCATCTGG | -0.0871
20 | TTAGTTACTTTGACATTTGTGT | 0.2
21 | TATCGTACAGAACAACAAGTGG | -0.96
22 | TTTCCTTTGTCTCTTAACGGTG | -1.32
23 | TGACTTGTCACATATAGCCTTC | -0.332
24 | TTCAATGACTGTCTGCACCAGT | 0.309

Molecular target: TDRKH
Assay: as above
Settings: shRNA

Row | Sequence | sensor-assay potency score (higher = more potent)
25 | TTTAATATTGGCTCCTTGCCGG | -0.28
26 | TTTTCTTCTATGTCTTCAGGAA | 0.0327
27 | TTGATAGTAGTAATGTCCCTTC | -0.374
28 | ATCTTCTGAAACTTTCTCCAGT | -0.507
29 | TTGTAGGTAAAGGTGCTGCTAC | -0.223
30 | TATAAGTAGATCTTTGGCCAAG | -1.04
31 | ATGTCCTTCAACATGTCTGGGA | -0.897
32 | TTATAAGTCTTGATAGTAGTAA | -0.315
33 | TTGGTCTCAGTGAGCAACGTGC | -0.522
34 | TTAATATTGGCTCCTTGCCGGC | -1.54
35 | TCTGTGTCCACATCAATCCGAG | -0.281
36 | TTGTGTACTAATTCTAGCCCAA | 0.0219
